Data on 38 sequences can be found in the OligoGym collection.
Also: reference of the scale not given here.

One assay concerns the target APOL1. Nature of the assay: pooled miR-30 sensor sort-seq; sequence = guide strand. Particulars: shRNA.
Turning to TTGTCTTTCATGATCATTTGTC, the sensor-assay potency score (higher = more potent) is 0.325. In turn, TTTTGTTGCACCCTCGCTCCAG showed a sensor-assay potency score (higher = more potent) of -0.279. On to TATCCAACTGTTCTAACTCTTG, for which the sensor-assay potency score (higher = more potent) was -1.08.

Take TCAAGCTCACTTTTCAACCGAG: the sensor-assay potency score (higher = more potent) was -0.112. On the same count and under the same terms, then TTTGTTGCACCCTCGCTCCAGC, with -0.393; and TTTGAGGATCTCCAGTATCTGT, with -1.27. With TAACTCTTGGGCTTTCTCCATT, the sensor-assay potency score (higher = more potent) is -0.755. The same measure, in the same setting: then TTGTCTTGCAAGGTTGTCCAGA, with -0.407. Regarding TATCGTGCCAGTTTTTGTCTTT, the sensor-assay potency score (higher = more potent) is -0.367. On the same count and under the same terms, then TTCATTAACCCTCTCCACCTGT, with -0.144; and TTAGTCTAAAGTAAACTGCTTC, with -0.132. Still for that read-out and setting: then TAGCTTCTCCTCCAGCTCCTGA, with -0.925.

For a further assay, the target named is APTX. Described as above. To be noted: shRNA.
TGGAAGTCTGATTCGCTGGTGC registered a sensor-assay potency score (higher = more potent) of -0.603. In turn, TCAGTGATCTTGGTCTCTGGGC gave a sensor-assay potency score (higher = more potent) of -0.249.

Sequence TATCAGTGATCTTGGTCTCTGG yielded a sensor-assay potency score (higher = more potent) of -0.564. On the same count and under the same terms, then TTATCAGTGATCTTGGTCTCTG, with -0.647.

Turning to TATAGAATCACTGTTGCCTGAT, the sensor-assay potency score (higher = more potent) turned out to be 0.198. Still for that read-out and setting: then TTTCTTATCAGTGATCTTGGTC, with -0.281; and TTGCTGTCGAGAACATTTCTTA, with -0.631.

Another assay deals with ARF4. The assay is described as above. Particulars: shRNA.
Consider TACAGAATGGTTGTCTTGCCAG, for which the sensor-assay potency score (higher = more potent) was -0.56.

ATCTTGACCACCAACATCCCAT yielded a sensor-assay potency score (higher = more potent) of -0.565. In turn, TTCTATCTTGACCACCAACATC came in with a sensor-assay potency score (higher = more potent) of -1.78.

Regarding TAATTTTGTTGTAACAAGCCTA, the sensor-assay potency score (higher = more potent) was -0.0701. Still for that read-out and setting: then TTCTGTTACGAAGAGACTGAAG, with -1.25; and AATTTTATCAAACATGTCCTTG, with -0.486; and TATCTTGACCACCAACATCCCA, with -1.07. In the case of TAATTCTATCTTGACCACCAAC, the sensor-assay potency score (higher = more potent) was -1.26. On the same count and under the same terms, then TTGAACATACCATGTTCTGTTA, with -0.718; and TTTCACGATCGTTGCTATCTAC, with 0.0471; and TTTATCAAACATGTCCTTGGTT, with 0.237. On the same count and under the same terms, then TTATACAGAATGGTTGTCTTGC, with 0.842.

TTGACAGCCAGTCAAGTCCTTC returned a sensor-assay potency score (higher = more potent) of -0.84. On the same count and under the same terms, then TTTGTTTGCAAAAAGTAGCAGC, with -0.61; and TAGCATTTGGCAAATCCTGTTT, with -0.434. The same measure, in the same setting: then TTTTCTGCAGCTCATCTGCTAC, with -0.921.

For TTGTCTTGCCAGCAGCATCCAA, the sensor-assay potency score (higher = more potent) is -0.778. On the same count and under the same terms, then TACTGTGAAACAAATGTTCTTA, with 0.474. Turning to TTGTGTTGCACAAGTGGCTTGA, the sensor-assay potency score (higher = more potent) is 0.462.
